Test results published in publication PMC10480535.

Biological target: MOB kinase activator 2 (UniProt Q70IA6)
Assay: cross-link between two proteins; cross-linking mass spectrometry; proximity labelling

Sequence of UniProt Q70IA6 (Q70IA6 whole entry): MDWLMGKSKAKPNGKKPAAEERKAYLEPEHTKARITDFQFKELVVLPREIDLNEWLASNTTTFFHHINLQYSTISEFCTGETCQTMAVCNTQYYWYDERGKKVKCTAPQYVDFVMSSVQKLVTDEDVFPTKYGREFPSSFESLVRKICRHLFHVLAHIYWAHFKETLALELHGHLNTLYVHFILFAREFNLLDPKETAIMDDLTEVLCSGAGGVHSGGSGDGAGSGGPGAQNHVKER

Question: For Flotillin-1, O75955, which “listed as a hit” value is on record?
Answer: yes
